Active and inactive are the calls of the source.

Experiment [1] is described as follows: A549 cell viability effects, profiling panel, calcein-AM fluorescence, 48 h, basal (AID 1162). As to conditions: higher = more signal.
Experiment [2] is described as follows: adipocyte viability effects, profiling panel, cell-based, 3T3-L1 adipocytes, calcein-AM fluorescence, 48 h, basal (AID 1163). As to conditions: 3T3-L1 adipocytes viability, higher = more signal.
Experiment [3] in a line: HepG2 cell viability effects, profiling panel, calcein-AM fluorescence, 48 h, basal (AID 1164). The note with it: higher = more signal.
The nature of experiment [4]: MM1S cell viability effects, profiling panel, calcein-AM fluorescence, 48 h, basal (AID 1165).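 Note: viability of MM1S multiple myeloma cells under basal unstimulated conditions.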 The note with it: higher = more signal.
Experiment [5] can be described thus: basal RPMI8226 viability, no added stimulus, profiling panel, cell-based, calcein-AM fluorescence, 48 h, PK04 Diversity Set (AID 1166).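 Note: cells grown under basal conditions without added stimulus.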 As to conditions: RPMI8226 myeloma viability, higher = more signal.
The nature of experiment [6]: basal HepG2 mitochondrial membrane potential changes, profiling panel, cell-based, JC-1 fluorescence, 24 h, 100 nL compound (AID 1167). The note with it: higher = more signal.
The nature of experiment [7]: basal 3T3-L1 adipocyte mitochondrial potential changes, profiling panel, cell-based, JC-1 fluorescence, 3T3-L1 adipocytes, 24 h, 100 nL compound (AID 1168). The note with it: JC-1 mitochondrial fluorescence, higher = more signal, called active from +8 up or from −8 down.
The nature of experiment [8]: basal RPMI8226 mitochondrial membrane potential changes, profiling panel, cell-based, JC-1 fluorescence, 24 h, 100 nL compound (AID 1169). The note with it: RPMI8226 myeloma, JC-1 mitochondrial potential fluorescence, higher = more signal.
Experiment [9] is described as follows: basal MM1S mitochondrial membrane potential changes, profiling panel, cell-based, JC-1 fluorescence, 24 h, 100 nL compound (AID 1170). As to conditions: higher = more signal.
Experiment [10] in a line: A549 lung cancer cell viability effects, profiling panel, resazurin fluorescence, 24 h, PK04 Diversity Set (AID 1171). As to conditions: higher = more signal, called active from +8 up or from −8 down.
Note: test concentration not given here.

For `[N-]=[N+]=Nc1ccccc1[C@@H]1OC(c2ccc(OCCCO)cc2)=N[C@]1(Cc1ccccc1)C(=O)O`, the z-score was 0.666 in [1]; 0.344 in [2]; 0.547 in experiment [3]; -1.49 in experiment [4]; -0.56 in [5]; -1.24 in experiment [6]. Besides, the z-score was 1.62 (inactive) in experiment [7], -0.739 in experiment [8], -0.883 in experiment [9] and 1.2 (inactive) in experiment [10].

Take `CCCCCCc1nc(Cc2cc(OC)c(OC)c(OC)c2)cc2c1[Si](C(C)C)(C(C)C)OC2`: the z-score in [1] was -1.79; in experiment [2], 0.5; in experiment [3], 0.0671; in [4] it was -3.02; in experiment [5], -4.45; in experiment [6], 0.785. For the same molecule, the z-score in experiment [7] is 0.705 (inactive); in experiment [8] it was -1.06; in experiment [9] it was -0.48; in experiment [10], 1.64 (inactive).

On to `CCCN1C(=O)[C@@]2(Cc3ccccc31)N=C(c1ccc(OCCCO)cc1)O[C@H]2c1ccccc1`, for which the z-score is -1.06 in experiment [1]; 0.526 in experiment [2]; -1.1 in experiment [3]; -3.51 in experiment [4]; -4.16 in experiment [5]; -0.895 in experiment [6]. The z-score is 0.201 (inactive) in experiment [7], -1.16 in experiment [8], -0.502 in [9] and -1.11 (inactive) in experiment [10].

`O=C1O[C@@H](c2ccccc2)[C@@H](c2ccccc2)N2[C@@H](c3ccc(O)cc3)[C@]3(C(=O)Nc4ccc(C#CCCO)cc43)[C@@H](C(=O)N3CCN(c4ncccn4)CC3)[C@H]12`: the z-score was -0.716 in experiment [1]; -0.0773 in experiment [2]; 0.0219 in experiment [3]; 0.441 in experiment [4]; 0.1 in experiment [5]; -1.95 in [6]. The z-score in experiment [7] is -0.252 (inactive); in experiment [8] it was -0.681; in experiment [9] it was -0.425; in experiment [10], 0.378 (inactive).

On to `Cc1ccc(S[C@]2(C(=O)NCc3ccccc3)CC(=O)N(C3CCCCC3)[C@@H]2c2ccc(CO)cc2I)cc1`, for which the z-score in experiment [1] is -0.0709; in [2], 0.183; in experiment [3], 0.398; in experiment [4] it was -1.93; in experiment [5], -3.39; in experiment [6], 0.521. The z-score in experiment [7] is 0.97 (inactive); in experiment [8] it was -0.464; in experiment [9], -1.62; in experiment [10] it was -0.99 (inactive).

Take `CO[C@H]1O[C@H](CO)[C@@H](OC(=O)Nc2ccccc2)[C@H](OC(=O)c2cc3ccccc3[nH]2)[C@H]1OC(=O)c1cc2ccccc2[nH]1`: the z-score in experiment [1] was -0.14; in experiment [2] it was 0.544; in experiment [3], 0.131; in experiment [4], -0.294; in [5] it was -0.939; in experiment [6], 1.12. Besides, the z-score is 2.46 (inactive) in experiment [7], -0.766 in experiment [8], -0.61 in experiment [9] and -2.51 (inactive) in [10].

For the molecule `[N-]=[N+]=NCc1ccccc1[C@H]1OC(c2ccc(OCCCO)cc2)=N[C@@]1(Cc1ccccc1N=[N+]=[N-])C(=O)NCC(O)CO` (stereo not given in full), the z-score in experiment [1] was -0.471; in experiment [2] it was 0.517; in [3], -0.353; in experiment [4], -3.22; in experiment [5], -3.36; in experiment [6], -0.504. Besides, the z-score in [7] is -0.618 (inactive); in [8], -0.962; in experiment [9], -0.934; in experiment [10], 0.286 (inactive).

For `CC1=C2[C@@H](CCc3ccccc3)OB(O)C[C@@H]2[C@@H]2C(=O)N(C)C(=O)[C@@H]2C1`, the z-score in experiment [1] was -0.0116; in experiment [2], 0.417; in experiment [3] it was -0.21; in experiment [4], -2.12; in experiment [5] it was 0.339; in experiment [6], -1.18. Further, the z-score in experiment [7] was -0.467 (inactive); in [8], -0.519; in [9], -0.423; in [10] it was 0.0857 (inactive).

Consider `[N-]=[N+]=NCc1ccccc1C[C@@]1(C(N)=O)N=C(c2ccc(OCCCO)cc2)O[C@@H]1c1ccccc1`, for which the z-score in experiment [1] is -0.914; in experiment [2], 0.0779; in [3] it was -1.94; in experiment [4], -3.04; in [5], -2.88; in experiment [6] it was -0.864. The z-score is -0.262 (inactive) in experiment [7], -1.22 in experiment [8], -0.301 in experiment [9] and -1.08 (inactive) in [10].

`CCCCCCCCCC(O)C1C=CC2C(=O)N(c3ccccc3)C(=O)C2N1Nc1cc(OC)c(OC)c(OC)c1` (stereo not given): the z-score in experiment [1] was -1.07; in [2], 0.614; in experiment [3] it was -0.777; in [4] it was -3.83; in experiment [5] it was -4.07; in [6], -0.0684. Moreover, the z-score in [7] is 0.783 (inactive); in [8], -0.994; in [9], -1.21; in [10] it was -1.58 (inactive).

For `CO[C@H]1O[C@H](CO)[C@@H](OC(=O)CCc2ccccc2)[C@@H]2OC(=O)[C@@H](Cc3ccccc3)C/C=C/C[C@H](Cc3ccccc3)C(=O)O[C@@H]12`, the z-score in [1] is 1.7; in experiment [2], 0.271; in experiment [3], 0.514; in experiment [4] it was -0.753; in experiment [5] it was -0.711; in [6], 0.358. Further, the z-score in experiment [7] was 0.669 (inactive); in experiment [8] it was 0.578; in [9] it was -0.946; in experiment [10], 1.2 (inactive).

Turning to `C=CCOC(=O)[C@@]1(Cc2ccccc2)C[C@H]2CO[C@H](c3ccc(OC)cc3)N2C1=O`, the z-score is 0.158 in experiment [1]; 0.223 in experiment [2]; -0.311 in [3]; -0.657 in [4]; -1.5 in [5]; -0.574 in experiment [6]. Moreover, the z-score is 0.437 (inactive) in experiment [7], -0.272 in experiment [8], -0.47 in experiment [9] and 0.864 (inactive) in [10].

Take `CCOC(=O)C[C@H]1[C@H](OC(=O)c2ccc(C(=O)c3ccccc3)cc2)[C@@H](NC(=O)c2ccc3ccccc3n2)c2cc(OCCCO)ccc2N1C(=O)Cc1ccc(OC)cc1`: the z-score was 0.822 in experiment [1]; 0.418 in [2]; 0.113 in experiment [3]; 0.37 in [4]; 0.0914 in [5]; 0.546 in [6]. Moreover, the z-score was 0.295 (inactive) in experiment [7], -0.181 in [8], -0.14 in experiment [9] and 0.0291 (inactive) in experiment [10].

On to `COc1cc(NN2C(C(O)c3ccc(N(C)C)cc3)C=CC3C(=O)N(c4ccccc4)C(=O)C32)cc(OC)c1OC` (stereo not given), for which the z-score in experiment [1] was -0.0098; in [2], 0.808; in [3], 0.181; in experiment [4], -0.0191; in [5], -0.889; in experiment [6], -0.112. Moreover, the z-score in experiment [7] is -0.783 (inactive); in experiment [8], 0.134; in [9], -0.0117; in [10], -0.815 (inactive).

`C=CCN1C(=O)[C@]2(CCC(=O)OC(C)(C)C)N=C(c3ccc(OCCCO)cc3)O[C@@H]2c2ccccc21`: the z-score is -0.656 in experiment [1]; 1.79 in experiment [2]; -1.74 in [3]; -3.56 in experiment [4]; -4.05 in [5]; -1.45 in experiment [6]. Also, the z-score is 4.11 (inactive) in [7], -1.05 in [8], -2.81 in [9] and -2.21 (inactive) in [10].
